Test results published in PubChem BioAssay (NCI).
“And” between values parts separate entries of the source, which are not always exact repeats. Identical values can stand only once. Compounds without any hit were thinned out: in the full panel of roughly 79,000, 15% have a hit. The source made the active and inactive calls. Cut-off read from the data, not from the text of the source: active = growth inhibition above about 70%; inactive = the rest.

How the values were obtained:
[1] = NCI Yeast Anticancer Drug Screen. Data for the rad50 strain (AID 155);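 note: 0% = growth of vehicle-only cultures of the same strain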; details: S. cerevisiae rad50 strain growth inhibition, hits give high values
Outline: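 DNA repair mutant yeast, compound exposure, growth read-out; inhibition is taken relative to vehicle.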

[2] = NCI Yeast Anticancer Drug Screen. Data for the mec2-1 strain (AID 157); details: S. cerevisiae mec2-1 strain, hits give high values
Outline: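 Readout is yeast growth inhibition, normalised to vehicle-treated controls, in the mec2-1 strain exposed to compound.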

[3] = NCI Yeast Anticancer Drug Screen. Data for the sgs1 mgt1 strain (AID 161);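 note: 0% = growth of cultures given vehicle only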; details: S. cerevisiae sgs1 mgt1 strain, hits give high values
Outline: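 Compounds are added to genetically altered yeast, and growth is compared with cultures given vehicle alone to give percent inhibition.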

[4] = NCI Yeast Anticancer Drug Screen. Data for the cln2 rad14 strain (AID 165);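 note: 0% = growth equal to vehicle treated cultures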; details: S. cerevisiae cln2 rad14 strain, hits give high values
Outline: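 Relative to vehicle controls, growth inhibition of compound-treated cln2 rad14 yeast was recorded.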

[5] = NCI Yeast Anticancer Drug Screen. Data for the bub3 strain (AID 167); details: S. cerevisiae bub3 mutant strain, hits give high values
Outline: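 In this screen, a yeast mutant lacking normal mitotic checkpoint function is challenged with compound. Relative growth versus vehicle gives the inhibition value.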

[6] = NCI Yeast Anticancer Drug Screen. Data for the mlh1 rad18 strain (AID 175); details: S. cerevisiae mlh1 rad18 strain growth inhibition, hits give high values
Outline: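 Test agents were incubated with a yeast strain of defined genotype (DNA damage repair defect). Inhibition of growth was derived by comparison with vehicle-exposed cultures.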

[7] = NCI Yeast Anticancer Drug Screen. Data for the wt1 strain (AID 149);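 note: 0% = growth of vehicle-treated wt1 cultures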; details: S. cerevisiae wt1 strain (SPY 50644) growth inhibition, hits give high values
Outline: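 wt1 strain grown with compound or vehicle; inhibition taken from the growth difference.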

[8] = NCI Yeast Anticancer Drug Screen. Data for the rad14 strain (AID 159);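 note: 0% = growth of vehicle-treated control cultures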; details: S. cerevisiae rad14 strain growth inhibition, hits give high values
Outline: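 DNA repair-defective yeast, compound-exposed; % growth inhibition derived by comparison with vehicle-treated controls.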

[9] = NCI Yeast Anticancer Drug Screen. Data for the CLN2oe strain (AID 163);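 note: 0% = growth of vehicle-only control cultures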; details: S. cerevisiae CLN2oe strain, hits give high values
Outline: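 Values reflect how much compound exposure reduced yeast growth, referenced to vehicle-exposed cells. Assay organism is a strain with a defined genetic change affecting cell-cycle control.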

[10] = NCI Yeast Anticancer Drug Screen. Data for the wt2 strain (AID 169);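 note: 0% = growth of vehicle-treated yeast cultures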; details: S. cerevisiae wt2 strain growth inhibition, hits give high values
Outline: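 Values express reduction in yeast growth under compound treatment, referenced to vehicle-treated cells.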

[11] = NCI Yeast Anticancer Drug Screen. Data for the mlh1 strain (AID 171);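 note: 0% = growth of vehicle-treated control cultures of the same strain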; details: S. cerevisiae mlh1 strain growth inhibition, hits give high values
Outline: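 Steps: expose the defined-mutant yeast strain to compound; expose a parallel culture to vehicle; measure growth; express compound effect as inhibition relative to the vehicle culture.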

[12] = NCI Yeast Anticancer Drug Screen. Data for the sgs1 strain (AID 173);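 note: 0% = growth of vehicle-only control cultures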; details: S. cerevisiae sgs1 mutant, hits give high values
Outline: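 Treat defined-mutant yeast with compound; measure growth; calculate inhibition relative to vehicle-treated cells.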

[13] = NCI Yeast Anticancer Drug Screen. Data for the rad18 strain (AID 177); details: S. cerevisiae rad18 mutant growth inhibition, hits give high values
Outline: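 A genetically defined yeast mutant impaired in DNA damage repair was treated with test compounds, then its growth was measured against cultures receiving vehicle alone.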

[14] = NCI Yeast Anticancer Drug Screen. Data for the mgt1 strain (AID 153); details: S. cerevisiae mgt1 mutant growth inhibition, hits give high values
Outline: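 Genetically defined yeast (mgt1) treated with compound; inhibition of growth expressed against vehicle-treated controls.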

[15] = at 5.0 µM (retest, dose inferred, filed as 0.5)
[16] = at 50.0 µM (retest, dose inferred, filed as 5.0)

Measured: growth inhibition

OCC(O)C(O)C(O)C(O)c1nc2ccccc2[nH]1 (stereo unspecified)
inactive: [1]; [15] -2% and -4% | [1]; [16] -1% and -19% | [1]; at 50.0 µM 4% [middle of 5 runs] | [2]; [15] -17% and -20% | [2]; [16] -30% | [2]; at 50.0 µM 0.75% [middle of 5 runs] | [3]; [15] 3% and -6% | [3]; [16] 1% and -14% | [3]; at 50.0 µM 2% [middle of 5 runs] | [4]; [15] 0% and 2% | [4]; [16] -1% and 14% | [5]; [15] 6% and -5% | [5]; [16] 12% and -1% | [6]; [15] -1% and -11% | [6]; [16] 5% and 1%

CSc1ccc2c(c1)C(N1CCN(C)CC1)Cc1ccccc1S2 (stereo unspecified)
active: [7]; at 100.0 µM 99% | [1]; at 33.0 µM 76% | [1]; at 50.0 µM 88.1% | [1]; at 100.0 µM 98% | [2]; at 33.0 µM 83% | [2]; [16] 78% | [2]; at 50.0 µM 78.6% | [2]; at 100.0 µM 99% | [8]; at 33.0 µM 98% | [8]; at 100.0 µM 99% | [3]; [15] 98% | [3]; [16] 86% | [3]; at 50.0 µM 84.2% | [9]; at 100.0 µM 99% | [4]; [15] 91% | [4]; [16] 88% | [4]; at 50.0 µM 76% | [5]; [15] 98% | [5]; at 33.0 µM 91% | [5]; [16] 86% | [5]; at 50.0 µM 81.7% | [5]; at 100.0 µM 98% | [10]; at 100.0 µM 99% | [11]; at 33.0 µM 88% | [11]; at 100.0 µM 98% | [12]; at 33.0 µM 70% | [12]; at 100.0 µM 98% | [6]; [16] 89% | [6]; at 50.0 µM 92.8% | [13]; at 33.0 µM 75% | [13]; at 100.0 µM 98%
inactive: [7]; at 1.2 µM -58% | [7]; at 3.7 µM -61% | [7]; at 11.0 µM -57% | [7]; at 33.0 µM -6% | [1]; at 1.2 µM -34% | [1]; at 3.7 µM -47% | [1]; [15] 28% | [1]; at 11.0 µM -25% | [1]; [16] 67% | [2]; at 1.2 µM -75% | [2]; at 3.7 µM -83% | [2]; [15] 15% | [2]; at 11.0 µM -4% | [8]; at 1.2 µM -55% | [8]; at 3.7 µM -36% | [8]; at 11.0 µM 5% | [9]; at 1.2 µM -17% | [9]; at 3.7 µM 5% | [9]; at 11.0 µM 13% | [9]; at 33.0 µM 52% | [5]; at 1.2 µM -68% | [5]; at 3.7 µM -46% | [5]; at 11.0 µM 14% | [10]; at 1.2 µM -59% | [10]; at 3.7 µM -35% | [10]; at 11.0 µM -46% | [10]; at 33.0 µM 6% | [11]; at 1.2 µM -67% | [11]; at 3.7 µM -68% | [11]; at 11.0 µM -37% | [12]; at 1.2 µM -34% | [12]; at 3.7 µM -84% | [12]; at 11.0 µM -27% | [6]; [15] 35% | [13]; at 1.2 µM -44% | [13]; at 3.7 µM -72% | [13]; at 11.0 µM -44%

O=C(c1c(F)c(F)c(F)c(F)c1F)c1c(F)c(F)c(F)c(F)c1F
active: [14]; at 11.0 µM 98% | [14]; at 33.0 µM 99% | [14]; at 100.0 µM 99% | [1]; [15] 79% | [1]; at 11.0 µM 95% | [1]; at 33.0 µM 96% | [1]; [16] 97% | [1]; at 50.0 µM 84.6% | [1]; at 100.0 µM 95% | [2]; at 3.7 µM 77% | [2]; at 11.0 µM 99% | [2]; at 33.0 µM 100% | [2]; [16] 99% | [2]; at 50.0 µM 87.5% | [2]; at 100.0 µM 99% | [8]; at 11.0 µM 98% | [8]; at 33.0 µM 99% | [8]; at 100.0 µM 99% | [3]; [16] 74% | [3]; at 50.0 µM 76.7% | [9]; at 3.7 µM 72% | [9]; at 11.0 µM 98% | [9]; at 33.0 µM 99% | [9]; at 100.0 µM 97% | [4]; [16] 70% | [4]; at 50.0 µM 85.7% | [5]; at 3.7 µM 80% | [5]; at 11.0 µM 96% | [5]; at 33.0 µM 99% | [5]; [16] 80% | [5]; at 50.0 µM 88.7% | [5]; at 100.0 µM 97% | [10]; at 11.0 µM 98% | [10]; at 33.0 µM 99% | [10]; at 100.0 µM 98% | [11]; at 11.0 µM 97% | [11]; at 33.0 µM 98% | [11]; at 100.0 µM 97% | [12]; at 3.7 µM 72% | [12]; at 11.0 µM 96% | [12]; at 33.0 µM 97% | [12]; at 100.0 µM 95% | [6]; [16] 88% | [13]; at 11.0 µM 92% | [13]; at 33.0 µM 96% | [13]; at 100.0 µM 93%
inactive: [14]; at 1.2 µM 24% | [14]; at 3.7 µM 59% | [1]; at 1.2 µM 27% | [1]; at 3.7 µM 59% | [2]; at 1.2 µM 36% | [2]; [15] 61% | [8]; at 1.2 µM 10% | [8]; at 3.7 µM 55% | [3]; [15] 15% | [9]; at 1.2 µM 4% | [4]; [15] 38% | [5]; at 1.2 µM 54% | [5]; [15] 3% | [10]; at 1.2 µM 16% | [10]; at 3.7 µM 52% | [11]; at 1.2 µM 16% | [11]; at 3.7 µM 56% | [12]; at 1.2 µM 39% | [6]; [15] 45% | [6]; at 50.0 µM 67.3% | [13]; at 1.2 µM 28% | [13]; at 3.7 µM 56%
